Compound activity deposited in PubChem BioAssay by National Center for Advancing Translational Sciences (NCATS).
Only some compounds are listed: those with a hit (about 12% of all), similar ones and a draw of the others.
Sfp inh: inhibitors of Bacillus subtilis Sfp phosphopantetheinyl transferase; Biochemical Sfp PPTase activity, qHTS; Potency, µM, inactives show largest response in the series, negative = inhibition, hits mostly inhibitors; 310,000 tested, 3.5% active;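 note: the enzyme is Sfp with the accession as filed and its product quenches rhodamine fluorescence; 0% = enzyme reaction without inhibitor and -100% = no enzyme wells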
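Reaction rates are the 30-min fluorescence difference (ex 525, em 598 nm) in wells containing 15 nM Sfp, 5 uM rhodamine-CoA and 12.5 uM BHQ-2-YbbR at pH 7.6 with 10 mM MgCl2.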
VP16 counter: inhibits Gal4-VP16 luciferase reporter, ROR gamma counter-screen. 310,000 tested, 3.5% active. Potency, µM (series often up to 53.6 µM), without a hit: at the highest dose activity, negative = inhibition, actives largely listed as inhibitors. AID 2546. Drosophila S2 Gal4-VP16 UAS-luciferase, luminescence, 20 h;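 note: Gal4-VP16 expression switched on by copper sulfate through the metallothionein promoter; nearly all actives have a fitted effect of over 50% in size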
PLK1 PBD inh: PLK1 (human) polo-box domain binding inhibition; 360,000 tested, 2.8% active; P53350; Potency, µM, for inactives: max response, negative = inhibition, usual class: inhibitors; AID 720504; Plk1 PBD binding of FITC phosphopeptide, fluorescence polarization; note: series mostly up to about 57 µM; nearly all actives have a fitted effect of over 65% in size
ALDH1A1 inh: inhibitors of human aldehyde dehydrogenase 1A1; P00352; Purified ALDH1A1, NADH fluorescence, propionaldehyde substrate; Potency, µM (doses to about 75.3 µM), without a hit: top-dose activity, negative = inhibition, actives largely listed as inhibitors; 220,000 tested, 7.3% active; active = well fitted inhibition curve with a large enough effect, not every such curve was filed as active; inconclusive = small, poorly fitted or top-dose-only effect, or another doubt; inactive = no such curve, though single readings can be large or run the other way;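 note: plate controls were no enzyme wells and a reference inhibitor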
RORgamma inh: blocks mouse ROR gamma transcriptional activity; Drosophila S2 Gal4-RORgamma UAS-luciferase reporter, 20 h; Potency, µM (top dose mostly 53.6 µM), inactives show at the top dose activity change, negative = inhibition, hits mostly inhibitors; 310,000 tested, 5.4% active; note: nearly all actives have a fitted effect of over 60% in size
Target sequence (P51450 whole entry, looked up, the tested form may be a part): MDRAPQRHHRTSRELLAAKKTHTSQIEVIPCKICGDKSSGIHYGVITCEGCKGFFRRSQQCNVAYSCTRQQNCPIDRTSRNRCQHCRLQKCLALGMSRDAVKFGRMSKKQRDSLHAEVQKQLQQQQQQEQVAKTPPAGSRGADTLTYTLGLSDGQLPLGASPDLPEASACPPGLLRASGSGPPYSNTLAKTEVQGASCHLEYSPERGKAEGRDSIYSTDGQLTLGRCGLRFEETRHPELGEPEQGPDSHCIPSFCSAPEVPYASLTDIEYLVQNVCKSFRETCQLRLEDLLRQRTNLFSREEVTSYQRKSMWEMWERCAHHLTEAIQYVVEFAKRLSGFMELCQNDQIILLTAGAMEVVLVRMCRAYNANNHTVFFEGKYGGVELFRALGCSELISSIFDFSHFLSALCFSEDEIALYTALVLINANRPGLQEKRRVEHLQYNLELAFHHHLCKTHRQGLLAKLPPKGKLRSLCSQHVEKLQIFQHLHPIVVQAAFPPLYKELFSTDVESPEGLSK
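Compounds are pin-transferred onto Drosophila Schneider cells expressing a copper-inducible Gal4–ROR gamma transactivation domain fusion. After 1 hr, copper sulfate is added to 700 uM final; luciferase is read 20 hr later.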
Active calls of the source: *; ? = inconclusive; . = no result given; ! = repeats disagree; [ ] = remark or other dose. Unless noted, calls come from the whole dose curve; as a rule, active = well fitted curve in the direction sought with a large enough effect; inconclusive = small, poorly fitted or top-dose-only effect, or another doubt; inactive = no such curve, though single readings can be large; an effect the other way counts as inactive or inconclusive. Unless noted, % is set by controls: 0 for no effect and ±100 for the full control effect; potency is the fitted concentration of half-maximal effect.

SMILES	Sfp inh	VP16 counter	PLK1 PBD inh	ALDH1A1 inh	RORgamma inh
CC(=O)Nc1ccc(S(=O)(=O)Nc2nnc(C(C)(C)C)s2)cc1	-9%	-12%	-14%	?	-40%
Cc1cccc(CCNC(=O)C2CC(O)CN2C(=O)Nc2ccccc2)c1 (stereo not drawn)	.	.	2%	.	.
CCS(=O)(=O)N1CCN(CC(=O)NC2CCCCC2)CC1	11%	-10%	21µM*	-7%	15%
Cc1ccc(NC(=O)CNc2ccc(OC(C)C)cc2)cc1	-2%	-12%	-7%	7.1µM*	-1%
COc1ccc(C2=NN(C(=O)c3cccs3)C(O)(C(F)(F)F)C2)cc1 (stereo not drawn)	45µM*	5%	-1%	?	?
Cc1ccccc1C(=O)NC(=S)Nc1sc2c(c1C#N)CCC(C)C2 (stereo not drawn)	-23%	?	19µM*	10µM*	7.9µM*
O=C(Nc1cccc2cccnc12)[C@@H]1[C@@H](C(=O)O)[C@H]2CC[C@@H]1O2	.	.	.	1%[13.5 µM]	.
COc1ccc(-c2ccc(C(=O)Nc3ccc(C(C)C)cc3)c3occc23)c(C)c1	.	.	-8%	.	.
Oc1ccc(/C=N/Nc2cc(N3CCOCC3)nc(N3CCOCC3)n2)cc1O	79µM*	?	?	-8%	-1%
O=C(COC(=O)CCC(=O)c1ccc(Cl)cc1)NCc1ccco1	14µM*	-3%	-16%	?	?
Cc1ccc(CNS(=O)(=O)c2ccc(-n3cccn3)cc2)cc1	.	.	-12%	.	.
COc1ccc(CC(=O)OCC(=O)NC2CCCCC2)cc1OC	.	.	-4%	.	.
Cc1cc(NC(=O)CN2CCC(C)CC2)no1	40µM*	0%	-10%	-9%	11%
O=C(/C=C/c1c[nH]c2ccccc12)c1cccc2ccccc12	?	?	9%	?	5µM*
O=S(=O)(c1ccc(F)cc1)N1CN(Cc2ccco2)c2nc3ccccc3nc21	56µM*	-7%	-16%	?	?
C=CCN1C(c2ccc(Br)cc2)=CS/C1=C(/C#N)c1nnc(N2CCOCC2)n1-c1ccccc1	79µM*	-8%	-13%	3.2µM*	14%
O=C(Nc1ccc(Cl)c(Cl)c1)Nc1nccs1	56µM*	1%	-8%	.	-1%
